Assay outcomes as filed in PubChem.
EPAC2 ag: activates human EPAC2 exchange factor; EPAC2 activation, biochemical qHTS; response scale: 100% = 6.5 mM cAMP response; Potency, µM (highest dose often 154 µM), for inactives: at the highest dose activation, hits mostly activators; 360,000 tested, 0.079% active; AID 720711; also: potency is read from the fitted curve at half-maximal effect; nearly all actives have a fitted effect of over 50% in size
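Exchange assay: 100 nM EPAC2 with 250 nM Rap1B-BODIPY-GDP and 50 uM GDP. Fluorescence (ex 480/em 540 nm) read every 5 min for 30 min at room temperature. Data normalized to 6.5 mM cAMP as agonist control.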
EPAC1 antag: antagonists of human EPAC1; O95398; EPAC1 GEF assay, Rap1b-BODIPY-GDP exchange fluorescence; Potency, µM (doses to about 115 µM), without a hit: at the top dose activity change, negative = inhibition, actives largely listed as inhibitors; 360,000 tested, 0.14% active; AID 720709;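 also: potency is read from the fitted curve at half-maximal effect; plate controls were vehicle for no effect and positive control for full effect; nearly all actives have a fitted effect of over 50% in size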
TSHR antag: antagonists of human thyroid stimulating hormone receptor. 330,000 tested, 0.2% active. activity change, negative = inhibition, % at 11.5 µM. P16473. TSHR-expressing cells, TSH-stimulated cAMP HTRF, 2 h; active compounds read low;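 active = activity change below a set negative limit, meaning inhibition stronger than a set level, cut at about -70% in these data; inconclusive = activity change between two set negative limits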; also: % is scaled to controls: 0 for no effect and ±100 for the full control effect
Target sequence (P16473 whole entry, looked up): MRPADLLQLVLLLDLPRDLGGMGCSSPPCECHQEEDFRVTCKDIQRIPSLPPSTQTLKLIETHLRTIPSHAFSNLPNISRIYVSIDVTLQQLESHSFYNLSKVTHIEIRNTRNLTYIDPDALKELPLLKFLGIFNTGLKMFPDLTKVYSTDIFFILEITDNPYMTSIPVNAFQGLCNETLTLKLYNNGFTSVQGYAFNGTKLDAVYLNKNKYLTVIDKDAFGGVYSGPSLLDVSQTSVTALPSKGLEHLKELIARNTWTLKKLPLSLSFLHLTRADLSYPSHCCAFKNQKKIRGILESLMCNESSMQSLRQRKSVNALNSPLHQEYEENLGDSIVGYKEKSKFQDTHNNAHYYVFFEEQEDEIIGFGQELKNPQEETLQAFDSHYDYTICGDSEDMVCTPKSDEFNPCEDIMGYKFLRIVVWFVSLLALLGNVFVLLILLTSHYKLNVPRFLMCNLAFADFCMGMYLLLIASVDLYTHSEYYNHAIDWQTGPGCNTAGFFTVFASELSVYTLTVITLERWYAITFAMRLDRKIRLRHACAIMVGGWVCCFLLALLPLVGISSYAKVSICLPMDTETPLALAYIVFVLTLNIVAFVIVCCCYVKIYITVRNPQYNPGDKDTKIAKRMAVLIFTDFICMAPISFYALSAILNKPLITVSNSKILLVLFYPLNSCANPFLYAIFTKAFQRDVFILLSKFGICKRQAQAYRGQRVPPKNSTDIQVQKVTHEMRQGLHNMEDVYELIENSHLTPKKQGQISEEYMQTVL
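TSHR-expressing cells, 200/well, pre-treated with compound, then stimulated with EC80 TSH (4nM final) for 2 hours at 37 deg C. cAMP measured by competitive HTRF: anti-cAMP cryptate antibody in lysis buffer plus cAMP-d2, read after 30 minutes at room temperature.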
EPAC1 agonist: agonists of human EPAC1; EPAC1 agonist qHTS, biochemical assay; response scale: 100% = response to 6.5 mM cAMP; Potency, µM (top dose mostly 154 µM), without a hit: top-dose activation, hits mostly activators; 360,000 tested, 0.073% active; AID 720707; also: potency is read from the fitted curve at half-maximal effect; nearly all actives have a fitted effect of over 60% in size
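Nucleotide exchange assay: 100 nM EPAC1 with 250 nM Rap1B loaded with BODIPY-GDP and 50 uM GDP, room temperature. Fluorescence (480/540 nm) read every 5 min for 30 min; signal change normalized to 6.5 mM cAMP as full agonist.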
EPAC2 antag: antagonists of human EPAC2; 360,000 tested, 0.18% active; AID 720708; Q8WZA2; EPAC2 GEF exchange of Rap1B-BODIPY-GDP, fluorescence; Potency, µM (titrated, usually from 114 µM), for inactives: top-dose activity, negative = inhibition, hits mostly inhibitors; also: potency is read from the fitted curve at half-maximal effect; % is scaled to controls: 0 for no effect and ±100 for the full control effect; nearly all actives have a fitted effect of over 45% in size
PTHR1 agonist: PTHR1 (human) receptor agonism. Potency, µM (titrated, usually from 115 µM), inactives show at the highest dose activation, hits mostly activators. 410,000 tested, 0.075% active. HEK293 GP2 PTHR1 cells, GloSensor cAMP luminescence, 1 h. AID 743266; also: potency is read from the fitted curve at half-maximal effect; nearly all actives have a fitted effect of over 55% in size
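HEK-293-derived GP2 cells expressing PTHR1 and a GloSensor cAMP reporter, 3,000/well, plated overnight, given luciferin plus IBMX (each 0.5 mM as added) for 1 h at 37 °C, then compound for 1 h at 37 °C. Luminescence was read after 15 min at room temperature.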
An asterisk follows results filed as active; i = inactive; u = inconclusive; x = not tested or not shown; [ ] = another dose, or the depositor's remark. The list is not random: actives were taken first. Their share in the collection is about 0.5%. Unless noted, calls follow the shape of the dose curve; as a rule, active = well fitted curve in the direction sought with a large enough effect; inconclusive = small, poorly fitted or top-dose-only effect, or another doubt; inactive = no such curve, though single readings can be large; an effect the other way counts as inactive or inconclusive.

SMILES	EPAC2 ag	EPAC1 antag	TSHR antag	EPAC1 agonist	EPAC2 antag	PTHR1 agonist
COc1ccccc1CNS(=O)(=O)c1ccc(-n2cccn2)cc1	-2.2%	-22.9%	-110.5*	3.8%	-0.5%	-21.0%
CS(=O)(=O)c1ccc(C(=O)OCC(=O)NC23CC4CC(CC(C4)C2)C3)cc1[N+](=O)[O-]	-14.2%	-27.9%	-76.1*	-23.4%	5.9%	i
CC(C)Cn1c(CN2CCN(c3cccc(Cl)c3)CC2)nc2c1c(=O)[nH]c(=O)n2C	x	x	x	x	x	-34.8%
O=C(NCCC1=CCCCC1)C(=O)NCC1OCCCN1S(=O)(=O)c1ccccc1 (stereo not drawn)	-4.7%	-1.8%	-90.4*	-8.0%	6.1%	-29.1%
CC1=Nc2ccc(C)cc2/C1=C/c1c(N)n2c(S(=O)(=O)C(C)C)nsc2nc1=O	-11.3%	50.1µM*	2.7	-21.6%	-5.0%	-89.3%
COc1ccccc1NC(=O)c1cc2cc(Br)ccc2cc1O	7.2%	-21.8%	u	-4.6%	-1.1%	-34.3%
COc1ccc(S(=O)(=O)NN(C)C)cc1N(C)S(=O)(=O)c1ccc(Cl)cc1	-4.6%	3.0%	5.2	0.7%	1.1%	-1.1%
CC1=NN(c2ccccc2)C(=O)C1=Cc1ccccc1	16.0%	50.1µM*	x	20.7%	19.4%	-39.0%
CN(CC(=O)Nc1ccc(Cl)c(C(F)(F)F)c1)C(=O)C1CC(=O)N(c2ccc3c(c2)OCCO3)C1 (stereo not drawn)	7.2%	-15.4%	x	1.6%	4.2%	-41.3%
COc1ccccc1N1CCN(C(=O)CCCN2C(=O)c3cccc4cccc(c34)C2=O)CC1	1.6%	-20.6%	-72.2*	-2.7%	1.6%	-6.3%
N#CC(C#N)=C1C=C2C=C(N3CCCCCC3)CCC2CC1 (stereo not drawn)	88.9%	135.0%	-31.3	94.4%	238.6%[57.1 µM]	-40.1%
O=C(Nc1nc(-c2ccccc2)cs1)c1ccccc1NS(=O)(=O)c1ccc(F)cc1	-5.8%	u	-85.1*	-0.7%	u	-30.4%
CC(C)Cn1c(N)c(C(=O)NCC2CCCO2)c2nc3ccccc3nc21 (stereo not drawn)	-2.2%	50.1µM*	6.6	6.6%	-25.4%	i
O=S(=O)(Nc1nc(-c2sccc2Cl)cs1)c1cc(Cl)ccc1Cl	-24.3%	79.4µM*	3.2	-11.9%	50.1µM*	-38.1%
O=C(Nc1ccc(F)cc1)c1nc(S(=O)(=O)Cc2ccccc2)ncc1Cl	12.8%	-1.6%	u	-8.2%	0.9%	-22.3%
COc1ccccc1NS(=O)(=O)c1cccc(-n2c(O)c(C=Nc3ccccc3C(=O)O)c3ccccc3c2=O)c1	2.0%	56.2µM*	1.5	5.0%	u	i
CCN1CCN(S(=O)(=O)c2ccc(OC)c(NC(=O)c3ccccc3)c2)CC1	9.9%	16.3%	37.6	2.7%	16.7%	-1.0%
CN1CCN(C2=CC3=CC(=C(C#N)C#N)CCC3CC2)CC1 (stereo not drawn)	100µM*	i	-92.7*	28.2µM*	212.7%	-1.4%
Cc1cc(Cl)ccc1OCC(=O)NNC(=O)C1CCN(c2ncnc3sc(C)c(C)c23)CC1	9.1%	-13.4%	-71.6*	13.5%	-17.6%	-46.3%
O=C(O)C(c1ccccc1)N1C(=O)/C(=C\c2ccc(O)c(O)c2)SC1=S (stereo not drawn)	-2.1%	31.6µM*	-2.9	-3.0%	22.4µM*	i
COc1ccc(Nc2c3c(nc4nncn24)CCC3)cc1Cl	x	x	x	x	x	-53.8%
Cc1cc(SCc2cccc([N+](=O)[O-])c2)nc(=O)[nH]1	14.5%	1.9%	2.4	13.0%	2.5%	i
Cc1cc(C)c(S(=O)(=O)/N=C2/C=C(Sc3ncn[nH]3)C(=O)c3ccccc32)cc1C	16.3%	44.7µM*	-2.7	11.1%	u	-10.7%
COC(=O)CN1C(=O)CSc2ccc(S(=O)(=O)Nc3cccc(Br)c3)cc21	x	x	x	x	x	-21.0%
CC(=O)Nc1ccc2[nH]c3ccccc3c2c1	6.5%	0.0%	-5.0	14.6%	-0.4%	i
SMILES	EPAC2 ag	EPAC1 antag	TSHR antag	EPAC1 agonist	EPAC2 antag	PTHR1 agonist
CN(CCO)c1ccc(C=NNc2ccc([N+](=O)[O-])cc2S(=O)(=O)Nc2ccccc2C(=O)O)cc1	1.5%	50.1µM*	13.5	-6.3%	u	i
NC(=O)CSc1nnc(-c2cccs2)n1Cc1ccco1	5.9%	9.0%	3.3	12.2%	-2.6%	i
Cc1cc(SCc2ccc([N+](=O)[O-])cc2)nc(=O)[nH]1	0.0%	-22.6%	-138.4*	5.3%	-10.3%	-6.0%
CC1Sc2ccc(C(=O)OCc3ccccc3Cl)cc2NC1=O (stereo not drawn)	0.4%	-0.2%	-22.0	50.1µM*	2.8%	-26.6%
CCCCCCCCCCCCCCCCCCNc1ccn(C2OC(COP(=O)(O)OCC3OC(n4cc(F)c(=O)[nH]c4=O)CC3O)C(O)C2O)c(=O)n1 (stereo not drawn)	9.4%	22.4µM*	x	-35.1%	4.0%	-6.7%
CN(CC(=O)Nc1ccc(Cl)c(C(F)(F)F)c1)C(=O)c1ccc2c(c1)OCCO2	1.2%	-12.8%	-1.2	79.4µM*	-13.5%	i
COc1ccccc1CNC(=O)CCc1c(C)nn(-c2ccc(N3CCOCC3)nn2)c1C	x	x	x	x	x	-15.2%
COc1ccc(S(=O)(=O)Nc2ccc(C)cc2)cc1N(C)S(=O)(=O)c1ccc(Cl)cc1	27.8%	-12.1%	-90.6*	u	-14.1%	-1.9%[57.5 µM]
Cc1ccc(-c2csc(NC(=O)c3ccc(C)o3)n2)cc1	13.0%	-13.3%	-17.5	10.6%	-1.0%	i
Cn1cccc1C(=O)NC(=O)COC(=O)c1ccc(S(C)(=O)=O)c([N+](=O)[O-])c1	1.5%	u	-30.8	-5.2%	-3.4%	-19.5%
O=C(CSc1ccc(-c2ccco2)nn1)c1cccc([N+](=O)[O-])c1	4.5%	20µM*	-4.8	-0.4%	17.0%	-10.7%
COc1ccc2c(c1)CC/C(=C\Nc1ccc3c(c1)OCO3)C2=O	u	10.3%	-19.8	u	5.6%	-7.7%[57.5 µM]
Cn1c2ccccc2c2cc(/C=N/NC(=O)c3cc(O)cc(O)c3)ccc21	14.1%	u	-9.4	-9.2%	-2.9%	i
CCc1ccccc1-n1nnc(-c2nc(-c3ccccc3F)no2)c1C	x	x	x	x	x	-26.9%
COc1ccc(-c2cc(C(F)F)n3ncc(C(=O)N4CCc5ccccc54)c3n2)cc1	100µM*	-17.7%	3.1	-15.5%	58.9%	-49.5%
COC(CNC(=O)CN1CCN(Cc2ccccc2F)C1=O)OC	3.1%	4.6%	2.7	10.8%	3.7%	i
CC1(C)CC(NCCN2CCN(C3=CC(=C(C#N)C#N)CC(C)(C)C3)CC2)=CC(=C(C#N)C#N)C1	-0.8%	6.1%	-14.0	-8.2%	4.7%	-34.0%
CC(NC(=O)Cn1ncc(Cl)c(Cl)c1=O)C12CC3CC(CC(C3)C1)C2 (stereo not drawn)	-9.5%	-15.7%	-100.0*	-24.7%	-3.5%	-21.6%
O=S(=O)(Nc1ccc(-c2csc(-c3ccccc3)n2)cc1)c1ccc(F)cc1	13.9%	-24.5%	-15.1	11.0%	-0.9%	-2.9%
CCOc1ccccc1NC(=O)Nc1ccc2c(c1)OCO2	10.3%	-2.6%	13.0	-6.1%	-5.1%	i
O=C(Nc1ccc2nc(-c3ccco3)c(-c3ccco3)nc2c1)N1CCN(c2ccccn2)CC1	2.1%	35.5µM*	-2.6	2.3%	-14.1%	-13.4%
